DT40 TDP1 CPT: qHTS for Inhibitors of human tyrosyl-DNA phosphodiesterase 1 (TDP1): qHTS in cells in presence of CPT. chicken DT40 Tdp1-/-;hTDP1 cells + 20 nM CPT, ATP luminescence, 48 h. Potency, µM (doses to about 46.2 µM), usual class: inhibitors. 420,000 tested, 12% active. AID 686979, 2013; also: nearly all actives have a fitted effect of over 55% in size
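Chicken DT40 Tdp1-/- cells complemented with human TDP1, 400 cells/well, exposed to compounds plus 20 nM camptothecin for at least 48 h at 37 C; viability read as ATP content by CellTiter-Glo luminescence.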
HT1080 IDH1KD tx: qHTS for induction of synthetic lethality in tumor cells producing 2HG: qHTS for the HT-1080-IDH1KD cell line; HT-1080 IDH1 knockdown viability, ATP luminescence, 48 h; Potency, µM (doses to about 46.1 µM), actives largely listed as cytotoxic; 360,000 tested, 2% active
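Cytotoxicity counter-line: IDH1KD HT-1080, 48 h, CellTiter-Glo. Curves classed by r2, magnitude and activity.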
HT1080-NT tox: qHTS for induction of synthetic lethality in tumor cells producing 2HG: qHTS for the HT-1080-NT fibrosarcoma cell line | HT-1080-NT fibrosarcoma viability, CellTiter-Glo ATP luminescence, 48 h | Potency, µM (highest dose often 46.1 µM), hits mostly cytotoxic | 360,000 tested, 1.6% active | AID 686970, 2013;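 also: NT is the 2HG producing partner of a matched IDH1 knockdown line; nearly all actives have a fitted effect of over 55% in size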
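A 48-hour cytotoxicity screen used HT-1080-NT cells plated 2 hours before compound delivery. ATP-based CellTiter-Glo luminescence measured viability, normalized to DMSO and no-cell controls.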
DT40 TDP1 no CPT: qHTS for Inhibitors of human tyrosyl-DNA phosphodiesterase 1 (TDP1): qHTS in cells in absence of CPT; DT40 Tdp1-/- hTDP1 cells, no CPT, ATP luminescence, 48 h; Potency, µM (highest dose often 46.2 µM), usual class: inhibitors; 420,000 tested, 15% active; AID 686978, 2013; also: nearly all actives have a fitted effect of over 55% in size
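Compound effects on proliferation are scored in DT40 Tdp1-/-;hTDP1 cells in the absence of CPT. ATP levels (CellTiter-Glo luminescence) are recorded after a ≥48 hr, 37 °C incubation.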
IL-1B inflam inh: qHTS for Inhibitors of Inflammasome Signaling: IL-1-beta AlphaLISA Primary Screen; AID 743279, 2014; activity change, % at 57.5 µM; 360,000 tested, 4.7% active; THP-1 LPS/ATP IL-1B secretion, AlphaLISA, 16 h; active compounds read low; in the data active = activity change below about -50%; inconclusive = mostly about -30% to -49%
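THP-1 cells pretreated 1 hr with compounds (up to 57.5 uM final), then stimulated with LPS (250 ng/mL final) plus ATP (1.25 mM final); secreted IL-1B measured by AlphaLISA after 16 hr, decreased signal indicating inhibition.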
uPA generation: qHTS for Inhibitors of Cell Surface uPA Generation; cell surface uPA generation assay, qHTS; Potency, µM (titrated, usually from 38.3 µM), actives largely listed as inhibitors; 330,000 tested, 0.31% active; active = well fitted inhibition curve with a large enough effect; inconclusive = small, poorly fitted or top-dose-only effect; inactive = no such curve, though single readings can be large or run the other way; tested in mouse RAW 264.7 cells; also: nearly all actives have a fitted effect of over 55% in size
A number is an active result; ! = repeats disagree. Only some compounds are listed: those with a hit (about 19% of all), similar ones and a draw of the others. Unless noted, calls follow the shape of the dose curve; as a rule, active = well fitted curve in the direction sought with a large enough effect; inconclusive = small, poorly fitted or top-dose-only effect, or another doubt; inactive = no such curve, though single readings can be large; an effect the other way counts as inactive or inconclusive.

Screening CCCCC1(Br)C(=O)N(c2ccccc2)N(c2ccccc2)C1=O returned DT40 TDP1 CPT inconclusive, HT1080 IDH1KD tx inactive, HT1080-NT tox inactive, DT40 TDP1 no CPT 16µM, IL-1B inflam inh inactive and uPA generation inactive.
Screening CCOC(=O)c1ccc(N2C(=O)c3n[nH]c(-c4cccs4)c3C2c2ccc(CC)cc2)cc1 (centres undefined) returned DT40 TDP1 CPT 15µM and DT40 TDP1 no CPT 12µM.
For CCOc1cc(-c2cc(-c3ccccc3)nc(N)c2C#N)ccc1O the results were DT40 TDP1 CPT 23.1µM, HT1080 IDH1KD tx inactive, HT1080-NT tox inactive, DT40 TDP1 no CPT inconclusive, IL-1B inflam inh inconclusive and uPA generation inactive.
For Cc1ccc(CNC(=O)CCc2nc3cccnc3n2Cc2ccccc2)cc1 the results were DT40 TDP1 CPT 14.6µM and DT40 TDP1 no CPT inconclusive.
Screening COc1ccc(CCNC(=O)c2cccc3ccccc23)cc1OC returned DT40 TDP1 CPT inactive, HT1080 IDH1KD tx inactive, HT1080-NT tox inactive, DT40 TDP1 no CPT inactive, IL-1B inflam inh inactive and uPA generation inactive.
Screening Cc1nnc(Sc2cc(NCCCO)c([N+](=O)[O-])c3nonc23)s1 returned DT40 TDP1 CPT 1.5µM, HT1080 IDH1KD tx 16µM, HT1080-NT tox 16µM, DT40 TDP1 no CPT 2.1µM, IL-1B inflam inh -105 and uPA generation inactive.
Screening COc1ccccc1C(=O)Nc1ccc2c(c1)nc(CCNC(=O)c1ccco1)n2C returned DT40 TDP1 CPT 1.3µM, HT1080 IDH1KD tx 4.6µM, HT1080-NT tox inconclusive, DT40 TDP1 no CPT 0.92µM, IL-1B inflam inh inactive and uPA generation inconclusive.
Screening O=C(NCc1cccc(F)c1)c1ccccc1NC(=O)c1nsc2ccccc12 returned DT40 TDP1 CPT inconclusive and DT40 TDP1 no CPT 23.1µM.
`c1ccc(C[n+]2ccc3ccccc3c2)cc1` gave DT40 TDP1 CPT 10.3µM, HT1080 IDH1KD tx inactive, HT1080-NT tox inactive, DT40 TDP1 no CPT 16.4µM, IL-1B inflam inh inactive and uPA generation inactive.
For COc1ccc(CCNC(=O)Cc2c(Cl)cccc2Cl)cc1 the results were DT40 TDP1 CPT inactive, HT1080 IDH1KD tx inactive, HT1080-NT tox inactive, DT40 TDP1 no CPT inactive, IL-1B inflam inh inactive and uPA generation inactive.
COc1cc(C2C3=C(CC(C)(C)CC3=O)NC3=C2C(=O)c2ccccc23)ccc1O (centres undefined) was read as DT40 TDP1 CPT inactive, HT1080 IDH1KD tx inactive, HT1080-NT tox inactive, DT40 TDP1 no CPT inactive, IL-1B inflam inh inactive and uPA generation inactive.
`COc1ccc(CN2CCN(c3ncnc4scc(-c5ccc(F)cc5)c34)CC2)cc1` gave DT40 TDP1 CPT 16.4µM, HT1080 IDH1KD tx inactive, HT1080-NT tox inactive, DT40 TDP1 no CPT 20.6µM, IL-1B inflam inh inconclusive and uPA generation inactive.
Screening CC(=O)Nc1cc(=O)c2cccnc2[nH]1 returned DT40 TDP1 CPT inactive, HT1080 IDH1KD tx inactive, HT1080-NT tox inactive, DT40 TDP1 no CPT inactive, IL-1B inflam inh inactive and uPA generation inactive.
For COc1ccc(C(O)c2nc(-c3cnn(C)c3)cs2)cc1 (centres undefined) the results were DT40 TDP1 CPT inconclusive, HT1080 IDH1KD tx inactive, HT1080-NT tox inactive, DT40 TDP1 no CPT inconclusive and IL-1B inflam inh inactive.
`Cn1ccnc1C(=O)c1ccc(NN)c([N+](=O)[O-])c1` gave DT40 TDP1 CPT inactive, HT1080 IDH1KD tx inconclusive, HT1080-NT tox inactive, DT40 TDP1 no CPT inactive, IL-1B inflam inh -217 and uPA generation inactive.
`O=C(NN1CCOCC1)c1ccc(Cl)s1` gave DT40 TDP1 CPT inactive, HT1080 IDH1KD tx inactive, HT1080-NT tox inactive, DT40 TDP1 no CPT inactive, IL-1B inflam inh inactive and uPA generation inactive.
Screening Cn1c(=O)c2c(nc(NCCCN3CCOCC3)n2Cc2cccc(Cl)c2)n(C)c1=O returned DT40 TDP1 CPT inconclusive, HT1080 IDH1KD tx inactive, HT1080-NT tox inactive, DT40 TDP1 no CPT inconclusive, IL-1B inflam inh inactive and uPA generation inactive.
CCOC(=O)c1nnn(-c2nc(N3CCCC3)nc(N3CCCC3)n2)c1-c1ccccc1 was read as DT40 TDP1 CPT 18.4µM, HT1080 IDH1KD tx inactive, HT1080-NT tox inactive, DT40 TDP1 no CPT inconclusive, IL-1B inflam inh inactive and uPA generation inactive.
Screening COc1ccc(CC(C)N2CCN(c3cccc(C(F)(F)F)c3)CC2)cc1OC (centres undefined) returned DT40 TDP1 CPT inconclusive, HT1080 IDH1KD tx inconclusive, HT1080-NT tox inconclusive, DT40 TDP1 no CPT 25.9µM, IL-1B inflam inh inactive and uPA generation inactive.
COc1ccccc1-c1nc(NCc2cccnc2)c2ccccc2n1 was read as DT40 TDP1 CPT inactive and DT40 TDP1 no CPT inconclusive.
For CCN1C(Nc2ccccc2)=NC[C@@H]1C the results were DT40 TDP1 CPT inactive, HT1080 IDH1KD tx inactive, HT1080-NT tox inactive, DT40 TDP1 no CPT inactive, IL-1B inflam inh inactive and uPA generation inactive.
For Cc1nc(-c2ccc3c(c2)OCO3)cs1 the results were DT40 TDP1 CPT inactive, HT1080 IDH1KD tx inactive, HT1080-NT tox inactive, DT40 TDP1 no CPT inactive, IL-1B inflam inh inactive and uPA generation inactive.
`CCOC(=O)[C@]12CCC=C1N(Cc1ccccc1)C(=O)[C@H](CC(=O)NCC13CC4CC(CC(C4)C1)C3)C2` gave DT40 TDP1 CPT inconclusive, HT1080 IDH1KD tx inconclusive, HT1080-NT tox inconclusive, DT40 TDP1 no CPT inconclusive and IL-1B inflam inh inactive.
CCCC/C=C/[C@H](c1ccccc1)[C@H](CO)Cc1cccnc1 was read as DT40 TDP1 CPT inconclusive, HT1080 IDH1KD tx inactive, HT1080-NT tox inactive, DT40 TDP1 no CPT 16µM, IL-1B inflam inh inactive and uPA generation inactive.
`CN(C)c1ccc(C(=O)C=Cc2ccc([N+](=O)[O-])cc2)cc1` gave DT40 TDP1 CPT inactive, HT1080 IDH1KD tx inactive, HT1080-NT tox inactive, DT40 TDP1 no CPT inconclusive and IL-1B inflam inh inconclusive.
`Cc1ccc2c(C(=O)N3CCN(c4ccccc4)CC3)cc(-c3cccnc3)nc2c1C` gave DT40 TDP1 CPT inconclusive, HT1080 IDH1KD tx 23µM, HT1080-NT tox inconclusive, DT40 TDP1 no CPT 13µM, IL-1B inflam inh -64 and uPA generation inactive.
For Cc1cccc(NC(=O)NCC(c2cccnc2)N2CCOCC2)c1 (centres undefined) the results were DT40 TDP1 CPT inactive, HT1080 IDH1KD tx inactive, HT1080-NT tox inactive, DT40 TDP1 no CPT inactive, IL-1B inflam inh inactive and uPA generation inactive.
For Cc1ccc(OCCCC(=O)NNC(=O)c2ccccn2)cc1 the results were DT40 TDP1 CPT 6.5µM, HT1080 IDH1KD tx inconclusive, HT1080-NT tox inactive, DT40 TDP1 no CPT 5.8µM, IL-1B inflam inh inactive and uPA generation inconclusive.
COc1ccc(CCNC(=O)CCn2c(=O)c3ccccc3n(Cc3c(C)cc(C)cc3C)c2=O)cc1OC was read as DT40 TDP1 CPT inactive and DT40 TDP1 no CPT inactive.
Cc1ccc(NC2CCCN(C(=O)CN3C(=O)c4ccccc4C3=O)C2)cc1C (centres undefined) was read as DT40 TDP1 CPT inactive, HT1080 IDH1KD tx inactive, HT1080-NT tox inactive, DT40 TDP1 no CPT inactive, IL-1B inflam inh inactive and uPA generation inactive.
